Reference: PubChem BioAssay (NCATS)
Inconclusive results are not listed. Calls of active or inactive are those of the source. The call rests on the fitted dose curve; in most records, active means well fitted inhibition curve with a large enough effect; inconclusive means small, poorly fitted or top-dose-only effect; inactive means flat fitted curve, though single readings scatter.

system: astro; experiment: Drug repurposing screens with cells derived from glioblastoma tumor samples (AID 1345199); conditions: viability, ATP luminescence, 48 h; series mostly up to 45.9 µM; further: nearly all actives have a fitted effect of over 40% in size
Protocol: CD133+ cells were isolated from GBM patient biopsies and cultured as neurospheres. Neurospheres from four patients were used to screen the NCATS pharmaceutical collection (NPC) library of approved drugs and bioactive compounds. […] The neurospheres were incubated with drugs for 48 hours in 1536-well format, then assayed with an ATP content cell viability assay. […] These hits were cherry picked to confirm activity in the four original GBM lines screened plus three other slower growing GMB lines (unable to yield enough cells for a full primary screen). Variable activities of the confirmed primary hits in the different GBM patient lines were observed. The patient line 206 responded to the greatest number of compounds and line 923 responded to the least amount of active compounds.

**Q.** With CCOC(=O)c1cccnc1 as the compound, how does the outcome read?
**A.** inactive

**Q.** How did the outcome turn out when CN1C[C@@H]2C[C@H]1CN2c1cc2c(cc1F)c(=O)c(C(=O)O)cn2C1CC1 was run?
**A.** inactive

**Q.** Cc1c(N(C)C)c(=O)n(-c2ccccc2)n1C was tested. Which outcome did it give?
**A.** inactive

**Q.** How did the outcome turn out when O=c1[nH]c(=O)n([C@H]2C[C@H](O)[C@@H](CO)O2)cc1I was run?
**A.** inactive

**Q.** How did the outcome turn out when NC(=O)CC[C@@H](N)C(=O)O was run?
**A.** inactive

**Q.** How did the outcome turn out when CC(=O)N1C[C@H](O)C[C@H]1C(=O)O was run?
**A.** inactive

**Q.** With CCc1nnc(NS(=O)(=O)c2ccc(N)cc2)s1 as the compound, how does the outcome read?
**A.** inactive

**Q.** With C[C@@H](N)C(=O)O as the compound, how does the outcome read?
**A.** inactive

**Q.** For CC(=O)Nc1ccccc1, which outcome is on record?
**A.** inactive

**Q.** Cc1ccccc1N=Nc1ccc(N=Nc2c(O)ccc3ccccc23)c(C)c1 was tested. Which outcome did it give?
**A.** inactive

**Q.** Cc1cc(O)cc(C)c1Cl was tested. Which outcome did it give?
**A.** inactive

**Q.** How did the outcome turn out when CN1CC(=O)NC1=N was run?
**A.** inactive

**Q.** Which outcome does the source give for O=C(O)Cc1cn(-c2ccccc2)nc1-c1ccc(Cl)cc1 here?
**A.** inactive

**Q.** How did the outcome turn out when CCCCCC(C)N (stereo not given) was run?
**A.** inactive

**Q.** For CC(=O)Nc1ccc(OCCOCCOc2ccc(NC(C)=O)cc2)cc1, which outcome is on record?
**A.** inactive

**Q.** Which outcome does the source give for CC(=O)N[C@H]1[C@H]([C@H](O)[C@H](O)CO)OC(C(=O)O)=C[C@@H]1N=C(N)N here?
**A.** inactive

**Q.** C[n+]1ccccc1/C=N/O was tested. Which outcome did it give?
**A.** inactive

**Q.** For CN(C/C=C/C#CC(C)(C)C)Cc1cccc2ccccc12, which outcome is on record?
**A.** inactive

**Q.** CC1(C)[C@@H](OC(=O)CCC(=O)O)CC[C@]2(C)[C@H]3C(=O)C=C4[C@@H]5C[C@@](C)(C(=O)O)CC[C@]5(C)CC[C@@]4(C)[C@]3(C)CC[C@@H]12 was tested. Which outcome did it give?
**A.** inactive

**Q.** With Cc1cccc(C)c1NC(=O)CC12CCCN1CCC2 as the compound, how does the outcome read?
**A.** inactive

**Q.** How did the outcome turn out when COc1ccc(Cc2cnc(N)nc2N)cc1OC was run?
**A.** inactive

**Q.** How did the outcome turn out when Cc1ccsc1C(=CCCN1CCC[C@@H](C(=O)O)C1)c1sccc1C was run?
**A.** inactive

**Q.** Which outcome does the source give for CC(=O)N(CC(O)CO)c1c(I)c(C(=O)NCC(O)CO)c(I)c(C(=O)NCC(O)CO)c1I (stereo not given) here?
**A.** inactive

**Q.** CC(C(=O)O)c1ccc2c(c1)Cc1cccnc1O2 (stereo not given) was tested. Which outcome did it give?
**A.** inactive

**Q.** CC(C)(C)NCC(O)COc1cccc2c1CCC(=O)N2 (stereo not given) was tested. Which outcome did it give?
**A.** inactive

**Q.** With CN1CCCN=C1COC(=O)C(O)(c1ccccc1)C1CCCCC1 (stereo not given) as the compound, how does the outcome read?
**A.** inactive

**Q.** For O=C(O)Cc1ccc(CCNS(=O)(=O)c2ccc(Cl)cc2)cc1, which outcome is on record?
**A.** inactive

**Q.** How did the outcome turn out when NC(=O)CCCCC1CCSS1 (stereo not given) was run?
**A.** inactive

**Q.** CCOC(=O)[C@H](CCc1ccccc1)N[C@@H](C)C(=O)N1CCC[C@H]1C(=O)O was tested. Which outcome did it give?
**A.** inactive

**Q.** How did the outcome turn out when CCCOC(=O)c1ccc(N)cc1 was run?
**A.** inactive

**Q.** Cc1c(NC(=O)c2cccnc2)c(=O)n(-c2ccccc2)n1C was tested. Which outcome did it give?
**A.** inactive

**Q.** O=C(O)COC(=O)Cc1ccccc1Nc1c(Cl)cccc1Cl was tested. Which outcome did it give?
**A.** inactive

**Q.** For CCCCCOC(=O)Nc1nc(=O)n([C@@H]2O[C@H](C)[C@@H](O)[C@H]2O)cc1F, which outcome is on record?
**A.** inactive

**Q.** Which outcome does the source give for COC(=O)c1ccc(O)cc1 here?
**A.** inactive

**Q.** COc1ccc(C(=O)NCc2ccc(OCCN(C)C)cc2)cc1OC was tested. Which outcome did it give?
**A.** inactive

**Q.** Which outcome does the source give for Cc1cc(-n2nc3ccc(Cl)cc3n2)c(O)c(C(C)(C)C)c1 here?
**A.** inactive

**Q.** For CC[N+](CC)(CC(=O)Nc1c(C)cccc1C)Cc1ccccc1, which outcome is on record?
**A.** inactive

**Q.** For O=C(O)CNC(=O)c1ccccc1I, which outcome is on record?
**A.** inactive

**Q.** How did the outcome turn out when N[C@@H](Cc1ccc(O)cc1)C(=O)O was run?
**A.** inactive

**Q.** Which outcome does the source give for CC(=O)Oc1cccc(O)c1 here?
**A.** inactive
